In the library only some 7.3% were active in any assay of this set; here they are far more common.
KinaseGlo FLuc = Kinase-Glo luciferase inhibition (counter-screen) | Kinase-Glo luciferase, ATP luminescence, 8 min | Potency, µM (highest dose often 38.3 µM), usual class: inhibitors | 200,000 compounds, 0.28% hits; further: nearly all actives have a fitted effect of over 60% in size
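Light output from Kinase-Glo luciferase with luciferin and 10 uM ATP in 50 mM imidazole pH 7.2, KCl, MgCl2, Tween 20, BSA; compound pin-delivered, 8-min ambient incubation, then luminescence read.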
NPC1 promoter act = NPC1 promoter activation; Potency, µM (titrated, usually from 9.22 µM), actives largely listed as activators; Huh7 NPC1 promoter luciferase reporter, 24 h; AID 485313; 320,000 compounds, 2.4% hits; further: nearly all actives have a fitted effect of over 60% in size
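Readout is luciferase luminescence, reflecting NPC1 promoter activation in stably transfected Huh7 cells after 24 h compound exposure at 37 °C in reduced-serum medium with 10% FBS.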
FLuc counter = firefly luciferase modulation, counter-screen for miR-21 project; P08659; purified FLuc, Km substrates, luminescence inhibition; Potency, µM (highest dose often 57.5 µM), hits mostly inhibitors; 360,000 compounds, 6.9% hits; further: nearly all actives have a fitted effect of over 55% in size
Target sequence (P08659 whole entry, looked up): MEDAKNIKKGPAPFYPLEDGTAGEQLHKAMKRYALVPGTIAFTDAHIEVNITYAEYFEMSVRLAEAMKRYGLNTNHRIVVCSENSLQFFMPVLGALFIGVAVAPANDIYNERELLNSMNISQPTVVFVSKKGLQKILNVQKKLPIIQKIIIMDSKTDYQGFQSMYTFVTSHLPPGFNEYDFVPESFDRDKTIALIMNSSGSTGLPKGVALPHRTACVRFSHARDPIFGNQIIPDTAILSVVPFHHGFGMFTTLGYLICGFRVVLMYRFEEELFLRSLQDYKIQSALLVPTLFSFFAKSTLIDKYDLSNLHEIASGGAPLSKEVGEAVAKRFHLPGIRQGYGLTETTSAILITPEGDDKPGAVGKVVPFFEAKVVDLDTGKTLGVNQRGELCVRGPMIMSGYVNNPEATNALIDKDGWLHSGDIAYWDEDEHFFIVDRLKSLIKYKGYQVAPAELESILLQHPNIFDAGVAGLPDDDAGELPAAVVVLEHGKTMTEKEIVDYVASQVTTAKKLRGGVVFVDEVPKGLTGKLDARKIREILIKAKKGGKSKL
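Biochemical qHTS of compounds, final roughly 60 µM downward over six points, against 10 nM purified firefly luciferase using Km concentrations of substrates (10 uM D-luciferin, 10 uM ATP) in Tris acetate pH 7.5 buffer; luminescence output.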
Rab9 promoter act = activates the Rab9 promoter; 320,000 compounds, 2.8% hits; AID 485297; Potency, µM (top dose mostly 9.22 µM), hits mostly activators; Huh7 Rab9 promoter-luciferase reporter, luminescence, 24 h; further: nearly all actives have a fitted effect of over 60% in size
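Rab9 promoter-driven luciferase in stably transfected Huh7 cells; 1500 cells/well rested 2 h, exposed to compound in DMSO for 24 h at 37 °C, 5% CO2. Luminescence read 10 min after adding luciferase reagent at ambient temperature.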
ELG1 genotox = induces genotoxicity in HEK293T cells with luciferase-tagged ELG1. HEK293T ELG1-luciferase reporter, luminescence, 16 h. Potency, µM (series often up to 46 µM), actives largely listed as activators. 330,000 compounds, 1.3% hits; further: nearly all actives have a fitted effect of over 60% in size
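HEK293T cells expressing luciferase-tagged ELG1 were treated with compound or DMSO for 16 hr at 37°C. Luciferase activity was then read after 30 min with ONE-Glo at room temperature; rising signal flags genetic stress.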
SMN2 splice up = increases expression of the SMN2 splice variant. HEK293 SMN2-luciferase splicing reporter, luminescence, 30-36 h. 210,000 compounds, 2.8% hits. Potency, µM (doses to about 46.1 µM), actives largely listed as activators. AID 1458; further: nearly all actives have a fitted effect of over 55% in size
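HEK293 cells carry an SMN2 […]–luciferase reporter in which exon 7 inclusion puts luciferase in frame. Cells were plated 10-12 h before compound addition, then incubated 30-36 h at 37C. ONE-Glo luminescence was read; sodium butyrate at 4.5 mM final served as control.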
Hits are given with their value; n = inactive; u = inconclusive; x = not tested or not shown; [ ] = another dose, or the depositor's remark. The call rests on the fitted dose curve; in most records, active means well fitted curve in the direction sought with a large enough effect; inconclusive means small, poorly fitted or top-dose-only effect, or another doubt; inactive means no such curve, though single readings can be large; an effect the other way counts as inactive or inconclusive.

SMILES	KinaseGlo FLuc	NPC1 promoter act	FLuc counter	Rab9 promoter act	ELG1 genotox	SMN2 splice up
COc1cccc(OCc2cc(/C=N/Nc3ccc(C(=O)O)cc3)ccc2OC)c1	x	n	6.7µM	u	4.6µM	x
O=C(Cc1ccc(-c2ccccc2)cc1)Nc1ccccn1	x	n	u	n	u	x
CCc1ccc(NC(=O)c2ccccc2NC(=O)C2CCCO2)cc1 (stereo unspecified)	n	3.55µM	16.9µM	3.55µM	11.6µM	12.6µM
COc1ccc2ccc(Oc3ncccn3)cc2c1	n	n	n	u	n	n
Cc1ccc(-c2nc3ccccn3c2Nc2ccccc2C)s1	x	x	n	x	x	n
COc1cccc(Nc2nnc(SCC(=O)N3CCOCC3)s2)c1	n	n	19µM	n	n	n
COc1cc(C)ccc1OCc1cc(C(=O)N2C[C@H]3CC[C@H]2C3)no1	x	n	n	n	n	x
COc1cc(/C=C/C(=O)O)ccc1OCc1cnc(Cl)s1	n	n	n	n	n	n
Cc1cccc(/C=N/NC(=O)c2ccc3c(c2)OCCO3)c1O	x	0.89µM	0.38µM	0.5µM	0.13µM	x
CC1CCN(c2ccc(-c3cccc(NS(=O)(=O)c4cccs4)c3)nn2)CC1	x	x	0.48µM	x	x	x
CCc1cccc(CC)c1NC(=O)CN(C)S(=O)(=O)c1ccc2c(c1)n(C)c(=O)c(=O)n2C	x	x	n	x	x	n
COc1cc2c(cc1NC(=O)C(C)Sc1nc3ccccc3n1C)oc1ccccc12 (stereo unspecified)	n	n	n	n	n	n
COc1ccc(/C=N\NC(=O)c2cc(O)c(O)c(O)c2)cc1COc1ccc(C(=O)OCC(C)C)cc1	x	n	24µM	n	u	x
CN(C)/C=N/c1ncc(C(=O)c2ccccc2)s1	n	2.8µM	15µM	3.2µM	9.2µM	14µM
CCOC(=O)c1[nH]c2c(c1Cc1ccccc1OC)C(=O)CC(c1ccccc1)C2 (stereo unspecified)	x	x	n	x	x	n
Cc1cc(NC(=O)c2cc(-c3ccco3)on2)no1	n	n	n	n	n	n
NC(=O)C1=C[C@H](c2ccc3c(c2)OCO3)C[C@H](OCc2ccc(CO)cc2)O1	x	u	15µM	u	u	x
COc1ccc2c(c1OC)C(=O)N(c1cccc(C)c1)C2	n	1.4µM	1.5µM	1.4µM	2.1µM	14µM
Cc1cc2nc(-c3ccc(SCC(=O)Nc4ccc5c(c4)OCCO5)nc3)[nH]c2cc1C	11µM	2.8µM	0.34µM	4µM	u	u
O=C(CSc1ncnc2ccccc12)Nc1ccc2c(c1)OCO2	n	n	n	n	n	n
CCc1c(C(=O)Nc2cc(C)ccc2OC)[nH]c(C)c1C(C)=O	n	n	n	n	u	n
COc1ccc(CNC(=O)CN(C)c2nn3c(=O)cc(C)nc3s2)cc1	x	x	n	x	x	n
CCN(CC)c1ccc(/C=C/C(=O)c2cccnc2)cc1	n	n	n	n	n	n
Cc1ccc(NC(=O)OCc2cc(-c3ccccc3)on2)cc1	n	n	u	n	n	n
COc1ccc(C(=O)Nc2cccnc2Cl)cc1OC	x	n	n	n	n	x
SMILES	KinaseGlo FLuc	NPC1 promoter act	FLuc counter	Rab9 promoter act	ELG1 genotox	SMN2 splice up
COC(=O)C1=NN(C(=O)c2ccc(Cl)cc2)C(O)(c2ccccc2)C1 (stereo unspecified)	n	n	21µM	n	n	n
COc1ccccc1Nc1c2c(nc3ccccc13)CCC2	x	n	n	n	n	x
COc1ccc(NC(=O)c2ccc3nc(-c4ccccc4)c(-c4ccccc4)nc3c2)c(OC)c1	n	n	n	n	n	n
COc1cccc(/C=N/Nc2ccnc(=O)[nH]2)c1O	x	n	16.9µM	n	n	x
Cc1c(-c2cccc(NC(=O)Nc3ccc(Cl)cc3)c2)nc2ncccn12	x	x	11µM	x	x	x
COc1ccc(Nc2c(-c3ccc(C)o3)nc3cc(C)ccn23)cc1	x	x	16.9µM	x	x	n
CCCCCNC(=O)C1CCC(Cn2c(=O)c3sccc3n(CC)c2=O)CC1 (stereo unspecified)	x	x	n	x	x	x
NC(=O)c1sc(=S)n2c1[nH]c(=O)c1sccc12	n	n	u	n	n	n
O=C(Nc1ccc2c(c1)OCO2)c1cccc2c1C(=O)N(Cc1cccnc1)C2	n	n	15.1µM	n	u	n
N#Cc1c(C(F)(F)F)cc(=O)n2c1[nH]c1ccccc12	x	n	27µM	n	n	x
COc1cc(/C=N/NC(=O)c2cc(-c3cccs3)nc3ccccc23)ccc1O	x	n	6.7µM	n	n	x
Cc1ccc(-n2c(SCC(=O)NCc3ccccc3)nc3n[nH]c(C)c3c2=N)cc1Cl	x	x	n	x	x	x
Cn1cccc1C(=O)OCC(=O)Nc1ccc2[nH]c(=O)[nH]c2c1	x	x	x	x	n	x
O=C1CC(c2ccc3c(c2)OCCO3)Oc2ccc([N+](=O)[O-])cc21 (stereo unspecified)	x	u	0.27µM	0.56µM	0.65µM	x
Cc1onc(-c2ccccc2Cl)c1C(=O)N1CCN(C(=O)c2ccco2)CC1	n	n	n	n	n	n
CCOC(=O)C1=C(COC(=O)/C=C/c2ccccc2Cl)NC(=O)NC1C (stereo unspecified)	x	n	27µM	n	u	x
CSc1cccc(NC(=O)Cn2ncn3c(cc4ccccc43)c2=O)c1	x	x	n	x	x	n
COC(=O)c1nn(-c2ccc3c(c2)OCO3)cc1O	u	u	11µM	n	u	u
COCCCn1c(SCC(=O)n2c(C)c(C)c3ccccc32)nnc1-c1ccoc1C	n	n	n	n	18µM	n
COc1ccc(/C=C2\C(=O)OCc3cc(OC)c(OC)cc32)cc1OC	n	n	13.5µM	n	n	n
Cc1cccc(/C(N)=N/OC(=O)Cc2cccs2)c1	n	u	13.5µM	u	u	n
CC(/C=N/NC(=O)c1ccco1)=C\c1ccccc1	n	0.562µM	2.39µM	0.355µM	2.31µM	2.51µM
CC(C)c1ccc(Nc2c(-c3ccc(N(C)C)cc3)nc3cnccn23)cc1	x	x	u	x	x	n
Cc1ccc2c(c1)c1cccc3c1n2CCN3CCC(N)=O	n	3.2µM	6µM	3.2µM	5µM	20µM
COc1ccc(C(=O)Nc2nc3ccccc3s2)cc1OC	n	n	n	n	n	x
SMILES	KinaseGlo FLuc	NPC1 promoter act	FLuc counter	Rab9 promoter act	ELG1 genotox	SMN2 splice up
COCCCNC(=O)Cc1c(C)c2c(cc(C)c3c(C(C)(C)C)coc32)oc1=O	x	n	11µM	n	n	x
O=C(OCc1nc2ccccc2s1)C1CCN(S(=O)(=O)c2cccs2)CC1	n	n	13.5µM	n	11.2µM	n
O=C(c1cccc(F)c1)N1CCC[C@@]2(CCN(Cc3ccccc3)C2)C1	n	x	x	x	x	n
O=C(CCNC(=O)c1ccccc1Cl)Nc1nc2ccccc2[nH]1	x	x	x	x	n	x
CCOc1cc(/C=C/c2cc(C(=O)O)c3ccccc3n2)ccc1OC	n	u	1.35µM	u	u	22.4µM
Cc1ccc(OC(=O)CSc2nnc(-c3ccc4c(c3)OCO4)o2)cc1	x	x	n	x	x	x

High-throughput results: PubChem BioAssay, National Center for Advancing Translational Sciences (NCATS)
